Screens as filed in PubChem.
Many of the other results were omitted from the sample, so hits are more common in it than they were.
Rtt109 Vps75: inhibitors of Candida albicans Rtt109/Vps75 histone acetyltransferase; inhibition, % at 34.9 µM; AID 540336; Q5AAJ8; purified Rtt109/Vps75, ThioGlo CoA-SH fluorescence, 4 h; 0.16% of 330,000 active;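 active = inhibition of at least 50% in every replicate; inconclusive = best replicate reaches 50% inhibition but some replicates fall short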
Target sequence (Q5AAJ8 whole entry, looked up): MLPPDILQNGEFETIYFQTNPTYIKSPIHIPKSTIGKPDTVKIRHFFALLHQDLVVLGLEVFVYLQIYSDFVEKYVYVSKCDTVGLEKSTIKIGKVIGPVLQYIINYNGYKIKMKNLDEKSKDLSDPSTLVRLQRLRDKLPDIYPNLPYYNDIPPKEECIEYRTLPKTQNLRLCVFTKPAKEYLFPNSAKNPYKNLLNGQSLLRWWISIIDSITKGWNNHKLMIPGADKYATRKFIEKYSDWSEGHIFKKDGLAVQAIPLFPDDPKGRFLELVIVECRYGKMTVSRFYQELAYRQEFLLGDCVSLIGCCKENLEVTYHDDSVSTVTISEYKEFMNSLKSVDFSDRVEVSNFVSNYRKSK
PglD inh: inhibitors of Campylobacter jejuni PglD acetyltransferase. inhibition, % at 12.5 µM. 0.098% of 360,000 active. AID 602405. purified PglD enzyme, DTNB colorimetric CoA detection; in the data active = inhibition above about 16%, passing the limit was not always enough; inconclusive = no clear call, values can overlap the other calls
DENV2 CPE rescue: DENV2-induced cell death inhibition. DENV2-infected cells, cytopathic effect rescue, plate reader. CPE inhibition, % at 9.99 µM. 1.7% of 350,000 active. AID 651640; in the data active = CPE inhibition above about 20%, passing the limit was not always enough; inconclusive = no clear call, values can overlap the other calls; tested in BHK-21 cells;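 note: 0% = median of neutral control wells and 100% = median of positive control wells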
N-glyco inh: blocks N-linked glycosylation in D54 reporter cells; D54 ERlucT glycosylation luciferase reporter, 24 h; percent of 100 nM tunicamycin response; reporter increase, % at 12.5 µM; 0.23% of 360,000 active;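 active = mean luciferase reporter signal, scaled so untreated is 0 and the glycosylation-blocking control 100, at or above a set limit in every replicate; inconclusive = mean reaches the limit but not every replicate does; inactive = mean below the limit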;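 note: luciferase carries N-glycosylation sites so blocking glycosylation raises the light; 0% = median of neutral control wells and 100% = median of 100 nM tunicamycin wells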
* = called active by the depositor; ? = inconclusive; · = not tested or not shown; ! = repeats disagree.

SMILES	Rtt109 Vps75	PglD inh	DENV2 CPE rescue	N-glyco inh
Cc1ccc(S(=O)(=O)NCC(=O)NCc2cc(=O)n(C)c(=O)n2C)cc1	0.0	4.4	1.4	0.7
O=C(C[C@H]1C[C@@H]2c3cc(NC(=O)C4CCOCC4)ccc3O[C@@H]2[C@@H](CO)O1)NCC1CC1	·	2.6	15.0	·
O=C(Cc1ccccn1)NCC[C@@H]1CC[C@@H](NS(=O)(=O)c2ccc(Cl)cc2)[C@@H](CO)O1	·	3.6	33.7*	·
CO[C@H]1CN(C)C(=O)c2cc(NC(=O)C3CC3)ccc2OC[C@@H](C)N(Cc2cccc(F)c2)C[C@@H]1C	·	1.2	-0.4	·
C[C@H](CO)N1C[C@H](C)[C@@H](CN(C)Cc2ccc3c(c2)OCO3)Oc2ccc(NC(=O)c3ccncc3)cc2CC1=O	·	-0.1	29.0*	·
O=S(=O)(c1ccccc1)N1[C@@H]2CNC[C@H]1C2c1ccc(-c2ccccc2)cc1 (stereo partly drawn)	·	·	68.3*	·
C[C@@H]1CCCCO[C@H](CN(C)C(=O)Nc2cccc3ccccc23)[C@@H](C)CN([C@@H](C)CO)C(=O)c2cc(NS(=O)(=O)c3ccccc3)ccc2O1	·	·	34.2*	·
CO[C@H]1CN(C)C(=O)c2ccc(NS(C)(=O)=O)cc2OC[C@H](C)N(CC2CC2)C[C@@H]1C	·	4.7	1.9	·
CCOC(=O)Nc1ccc(Oc2ccccc2)cc1	4.8	-10.6	·	1.4
CO[C@@H]1CN(C)C(=O)c2cc(NC(=O)c3ccccc3F)ccc2OC[C@@H](C)N(C(C)=O)C[C@H]1C	·	0.2	-1.0	·
Cc1noc(C)c1NC(=O)Nc1ccc2c(c1)C(=O)N([C@H](C)CO)C[C@H](C)[C@@H](CN(C)Cc1ccc(C(F)(F)F)cc1)OCCCC[C@H](C)O2	·	2.6	6.9	·
COc1ccc(S(=O)(=O)N2C[C@H](O)COC[C@@H]3O[C@@H](CC(=O)N[C@@H]4CCN(Cc5ccccc5)C4)CC[C@H]32)cc1	·	-1.8	0.0	·
C[C@@H]1CN([C@@H](C)CO)C(=O)Cc2cc(NS(=O)(=O)c3ccc(Cl)cc3)ccc2O[C@@H]1CN(C)Cc1ccncc1	·	0.0	11.0	·
COCC(=O)Nc1ccc2c(c1)[C@@H]1C[C@H](CC(=O)NCc3ccccc3)O[C@@H](CO)[C@@H]1O2	·	-0.2	-1.5	1.7
O[C@@H]1CN(Cc2cccs2)[C@@H](c2ccccc2)C[C@H]1n1cc(-c2ccc(F)cc2)nn1	·	-2.4	50.7*	0.1
CN(C)C(=O)c1ccc(-c2ccc3c(c2)[C@H]2[C@H](CCN2C(=O)C2CCCC2)[C@@H](CO)N3C)cc1	·	·	-5.5	·
OCC[C@H]1C[C@@H](O)[C@H](O)[C@]2(Cc3ccccc3CCO2)O1	8.4	3.0	47.4*	-0.5
CCCNC(=O)N1[C@H](CO)[C@@H]2c3ccccc3N(C(=O)Nc3cccc(F)c3)C[C@@H]21	·	3.5	14.6	·
C[C@H](CO)N1C[C@H](C)[C@@H](CN(C)C(=O)Nc2ccc3c(c2)OCO3)Oc2ccc(N(C)C)cc2C1=O	·	1.9	-1.6	·
N#Cc1cc2cc3c(cc2nc1N1CCCCC1)OCCO3	-32.2	1.3	·	3.3
O=C(CCc1nnc(Cc2c[nH]c3ccccc23)o1)NC1CCCC1	7.2	5.8	6.2	-0.6
COCC(=O)N1[C@H](CNC(=O)c2ccccn2)[C@@H](c2ccccc2)[C@@H]1CO	·	0.8	?	·
FC(F)(F)c1nnc2c(Sc3ccc(Cl)cc3)nc3ccccc3n12	6.6	·	·	30.5*
COc1ccc2c3c(n(C)c2c1)[C@H](CO)N(C(=O)CN(C)C)CC31CCN(C(=O)CN(C)C)CC1	·	·	0.8	·
CCCNC(=O)c1cc2c(c(-c3cccc(-c4ccccc4F)c3)n1)[C@H](CCO)N(C(=O)CC1CC1)C2	·	·	82.0*	·
SMILES	Rtt109 Vps75	PglD inh	DENV2 CPE rescue	N-glyco inh
COC(=O)[C@@]12CCCN1[C@H](c1ccc(-c3cccc(Cl)c3)cc1)[C@H]1C(=O)N(C)C(=O)[C@H]12	-0.6	-1.4	-14.8	0.4
O=c1[nH]c(=O)n2c(c1-c1ccccc1)OC(CBr)C2 (stereo not drawn)	·	-4.6	75.0*	5.6
CCOc1ccc2nc(NC(=O)CN3CCN(CC)CC3)sc2c1	-1.1	2.4	44.2*	-4.1
C[C@@H]1CN([C@H](C)CO)C(=O)Cc2cc(NC(=O)CCC(F)(F)F)ccc2O[C@@H]1CN(C)C(=O)Nc1cccc2ccccc12	·	0.5	30.2*	·
COCC(=O)Nc1ccc2c(c1)OC[C@H](C)N(C(=O)c1ccccn1)C[C@@H](C)[C@@H](OC)CN(C)C2=O	·	-1.8	·	·
CCOC(=O)C1=C(COC(=O)Cc2ccccc2)NC(=O)NC1C (stereo not drawn)	1.3	-1.1	1.4	3.1
O=C(C[C@@H]1C[C@H]2c3cc(NC(=O)C4CCC4)ccc3O[C@H]2[C@H](CO)O1)NCc1ccccc1F	·	-0.6	0.5	·
C[C@@H]1CCCCO[C@H](CN(C)S(=O)(=O)c2ccc(Cl)cc2)[C@@H](C)CN([C@H](C)CO)C(=O)c2cc(NC(=O)CCCN(C)C)ccc2O1	·	-6.0	13.4	·
Cc1ccc(S(=O)(=O)N2C[C@H](O)COC[C@H]3O[C@@H](CC(=O)N[C@@H]4CCN(Cc5ccccc5)C4)CC[C@@H]32)cc1	·	2.5	1.2	·
NC(=O)c1ccsc1NC(=O)COC(=O)[C@@H]1CCCN1C(=O)c1cccs1	-9.8	·	122.1*	-0.9
N#C[C@H]1[C@H](c2ccccc2-c2ccccc2)[C@@H](CO)N1C(=O)NC1CCCCC1	·	·	0.1	·
CCCCCCN1CCN(C2CN(Cc3ccc(F)cc3)S(=O)(=O)C2)CC1 (stereo not drawn)	·	-1.2	30.8*	-0.1
CCOC(=O)C1=C(COC(=O)Cc2ccccc2[N+](=O)[O-])NC(=O)NC1C (stereo not drawn)	·	0.0	38.1*	1.8
CCCNC(=O)N1C[C@@H](O)COC[C@@H]2O[C@H](CC(=O)N3CCOCC3)CC[C@H]21	·	6.7	-9.7	·
CC(C)Cn1c(=S)[nH]c2cc(C(=O)NCc3ccccc3F)ccc2c1=O	-3.0	-1.9	62.1*	-2.2
O=C(CSC1=NCCN1)Nc1ccccc1[N+](=O)[O-]	0.2	·	-2.9	1.2
C[C@@H]1CN([C@@H](C)CO)C(=O)c2cccc(NC(=O)c3ccc(-c4nccs4)cc3)c2O[C@H]1CN(C)C(=O)Nc1ccc(C(F)(F)F)cc1	·	2.5	?	·
O=C(c1ccco1)N1CCN(C(=O)c2ccc(-c3cccc(C(F)(F)F)c3)o2)CC1	-3.2	·	101.0*	-1.1
C=CCOC(=O)C1=C[C@@H](C2CCCCC2)C[C@@H](OCc2ccc(CO)cc2)O1	5.6	-6.7	48.3*	-2.0
CCNC(=O)C[C@@H]1CC[C@H]2[C@H](COc3ccc(NC(=O)c4ccc(C(F)(F)F)cc4)cc3C(=O)N2C)O1	·	-3.8	-4.1	·
O=C(N[C@@H]1CC[C@H](CCNS(=O)(=O)c2ccc(Cl)cc2)O[C@H]1CO)c1ccccn1	·	-2.5	-0.2	·
CCOC(=O)CC1(CCc2ccccc2)Oc2ccccc2N1S(=O)(=O)c1ccc(C)cc1 (stereo not drawn)	·	·	-3.0	·
CCCNC(=O)N1C[C@H](O)COC[C@@H]2O[C@@H](CC(=O)N3CCOCC3)CC[C@H]21	·	4.2	107.8*	·
